# About 410 targets per protein were measured; listed, in parts, are those with the strongest signals and a random draw of the rest.
# B1: ABA (Agaricus bisporus), Q00022 (protein)
# chain: MTYTISIRVYQTTPKGFFRPVERTNWKYANGGTWDEVRGEYVLTMGGSGTSGSLRFVSSDTDESFVATFGVHNYKRWCDIVTNLTNEQTALVINQEYYGVPIRDQARENQLTSYNVANAKGRRFAIEYTVTEGDNLKANLIIG
# Legend:
# Experiment in all cases: glycan array binding signal (z-score within array); higher = stronger binding
# Details in all cases: glycan notation: IUPAC condensed, linker removed
# [1] = molecular target: Fuc(a1-2)Gal(b1-3)GalNAc(a1-3)[Fuc(a1-2)]Gal(b1-4)Glc
# How it was run: (§1)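 From the Consortium for Functional Glycomics database, 3228 arrays were curated, keeping only those whose protein sequence was available. Binding is given as a within-array Z-score averaged across arrays sharing a protein sequence and across linkers. Negative Z-scores can be read as non-binding.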
# [2] = molecular target: Fuc(a1-2)Gal(b1-3)GalNAc(a1-3)[Fuc(a1-2)]Gal(b1-4)GlcNAc
# How it was run: as §1
# [3] = molecular target: Fuc(a1-2)Gal(b1-3)GalNAc(b1-4)[Neu5Ac(a2-3)]Gal(b1-4)Glc
# How it was run: as §1
# [4] = molecular target: Fuc(a1-2)Gal(b1-3)GlcNAc(b1-3)[Fuc(a1-2)Gal(b1-3)GlcNAc(b1-6)]GalNAc
# How it was run: as §1
# [5] = molecular target: Fuc(a1-2)Gal(b1-4)GlcNAc(b1-2)[Fuc(a1-2)Gal(b1-4)GlcNAc(b1-4)]Man(a1-3)[Fuc(a1-2)Gal(b1-4)GlcNAc(b1-2)Man(a1-6)]Man(b1-4)GlcNAc(b1-4)GlcNAc
# How it was run: as §1
# [6] = molecular target: Fuc(a1-2)Gal(b1-4)GlcNAc(b1-3)Gal(b1-4)GlcNAc(b1-2)Man(a1-3)[Fuc(a1-2)Gal(b1-4)GlcNAc(b1-3)Gal(b1-4)GlcNAc(b1-2)Man(a1-6)]Man(b1-4)GlcNAc(b1-4)GlcNAc
# How it was run: as §1
# [7] = molecular target: Fuc(a1-2)Gal(b1-4)GlcNAc6S
# How it was run: as §1
# [8] = molecular target: Fuc(a1-2)Gal(b1-4)[Fuc(a1-3)]GlcNAc(b1-2)[Fuc(a1-2)Gal(b1-4)[Fuc(a1-3)]GlcNAc(b1-4)]Man(a1-3)[Fuc(a1-2)Gal(b1-4)[Fuc(a1-3)]GlcNAc(b1-2)Man(a1-6)]Man(b1-4)GlcNAc(b1-4)GlcNAc
# How it was run: as §1
# [9] = molecular target: Fuc(a1-2)[Gal(a1-3)]Gal(b1-3)GalNAc
# How it was run: as §1
# [10] = molecular target: Fuc(a1-2)[Gal(a1-3)]Gal(b1-4)[Fuc(a1-3)]GlcNAc
# How it was run: as §1
# [11] = molecular target: Fuc(a1-3)[Gal(b1-4)]GlcNAc(b1-3)Gal(b1-3)[Fuc(a1-4)]GlcNAc
# How it was run: as §1
# Gal(a1-3)Gal(b1-3)GlcNAc = molecular target: Gal(a1-3)Gal(b1-3)GlcNAc
# How it was run: as §1
# Gal(a1-3)GalNAc = molecular target: Gal(a1-3)GalNAc
# How it was run: as §1
# [12] = molecular target: Gal(b1-3)GalNAc(a1-3)[Fuc(a1-2)]Gal(b1-4)Glc
# How it was run: as §1
# [13] = molecular target: Gal(b1-3)GalNAc(a1-3)[Fuc(a1-2)]Gal(b1-4)GlcNAc
# How it was run: as §1
# [14] = molecular target: Gal(b1-3)GlcNAc(b1-3)Gal(b1-4)[Fuc(a1-3)]GlcNAc
# How it was run: as §1
# [15] = molecular target: Gal(b1-3)GlcNAc(b1-6)GalNAc
# How it was run: as §1
# Gal(b1-4)Glc6S = molecular target: Gal(b1-4)Glc6S
# How it was run: as §1
# [16] = molecular target: Gal(b1-4)GlcNAc(b1-2)Man(a1-6)[GlcNAc(b1-2)Man(a1-3)]Man(b1-4)GlcNAc(b1-4)GlcNAc
# How it was run: as §1
# [17] = molecular target: Gal(b1-4)GlcNAc(b1-2)[Gal(b1-4)GlcNAc(b1-4)]Man(a1-3)[GlcNAc(b1-4)][Gal(b1-4)GlcNAc(b1-2)Man(a1-6)]Man(b1-4)GlcNAc(b1-4)GlcNAc
# How it was run: as §1
# [18] = molecular target: Gal(b1-4)GlcNAc(b1-3)Gal(b1-4)GlcNAc(b1-2)Man(a1-3)[Gal(b1-4)GlcNAc(b1-3)Gal(b1-4)GlcNAc(b1-2)Man(a1-6)]Man(b1-4)GlcNAc(b1-4)GlcNAc
# How it was run: as §1
# [19] = molecular target: Gal(b1-4)GlcNAc(b1-3)Gal(b1-4)GlcNAc(b1-3)[Gal(b1-4)GlcNAc(b1-3)Gal(b1-4)GlcNAc(b1-6)]GalNAc
# How it was run: as §1
# Gal(b1-4)GlcNAc6P = molecular target: Gal(b1-4)GlcNAc6P
# How it was run: as §1
# Gal3S(b1-3)GalNAc = molecular target: Gal3S(b1-3)GalNAc
# How it was run: as §1
# Gal3S4S(b1-4)GlcNAc = molecular target: Gal3S4S(b1-4)GlcNAc
# How it was run: as §1
# GalNAc(a1-3)Gal = molecular target: GalNAc(a1-3)Gal
# How it was run: as §1
# GalNAc(b1-3)GalNAc = molecular target: GalNAc(b1-3)GalNAc
# How it was run: as §1
# [20] = molecular target: GlcNAc(b1-2)Man(a1-3)[GlcNAc(b1-2)Man(a1-6)]Man(b1-4)GlcNAc(b1-4)GlcNAc
# How it was run: as §1
# [21] = molecular target: GlcNAc(b1-2)Man(a1-3)[GlcNAc(b1-4)][GlcNAc(b1-2)Man(a1-6)]Man(b1-4)GlcNAc(b1-4)GlcNAc
# How it was run: as §1
# [22] = molecular target: GlcNAc(b1-2)[GlcNAc(b1-4)]Man(a1-3)[GlcNAc(b1-4)][GlcNAc(b1-2)[GlcNAc(b1-6)]Man(a1-6)]Man(b1-4)GlcNAc(b1-4)[Fuc(a1-6)]GlcNAc
# How it was run: as §1
# [23] = molecular target: GlcNAc(b1-3)Gal(b1-4)GlcNAc(b1-3)Gal(b1-4)GlcNAc(b1-2)Man(a1-3)[GlcNAc(b1-3)Gal(b1-4)GlcNAc(b1-3)Gal(b1-4)GlcNAc(b1-2)Man(a1-6)]Man(b1-4)GlcNAc(b1-4)[Fuc(a1-6)]GlcNAc
# How it was run: as §1
# [24] = molecular target: GlcNAc(b1-3)Gal(b1-4)GlcNAc(b1-6)[GlcNAc(b1-3)Gal(b1-3)]GalNAc
# How it was run: as §1
# [25] = molecular target: GlcNAc(b1-4)GlcNAc(b1-4)GlcNAc
# How it was run: as §1
# Kdn(a2-3)Gal(b1-3)GalNAc = molecular target: Kdn(a2-3)Gal(b1-3)GalNAc
# How it was run: as §1
# Kdn(a2-6)Gal(b1-4)GlcNAc = molecular target: Kdn(a2-6)Gal(b1-4)GlcNAc
# How it was run: as §1
# [26] = molecular target: Man(a1-2)Man(a1-3)[Man(a1-2)Man(a1-6)]Man(a1-6)[Man(a1-2)Man(a1-2)Man(a1-3)]Man(b1-4)GlcNAc(b1-4)GlcNAc
# How it was run: as §1
# [27] = molecular target: Man(a1-3)[Man(a1-6)]Man(a1-6)[Man(a1-2)Man(a1-3)]Man(b1-4)GlcNAc(b1-4)GlcNAc
# How it was run: as §1
# [28] = molecular target: Neu5Ac(a2-3)Gal(b1-4)GlcNAc(b1-3)Gal(b1-4)GlcNAc(b1-2)Man(a1-3)[Neu5Ac(a2-3)Gal(b1-4)GlcNAc(b1-3)Gal(b1-4)GlcNAc(b1-2)Man(a1-6)]Man(b1-4)GlcNAc(b1-4)GlcNAc
# How it was run: as §1
# [29] = molecular target: Neu5Ac(a2-3)Gal(b1-4)GlcNAc(b1-3)Gal(b1-4)GlcNAc(b1-3)Gal(b1-4)GlcNAc(b1-2)Man(a1-3)[Neu5Ac(a2-3)Gal(b1-4)GlcNAc(b1-3)Gal(b1-4)GlcNAc(b1-3)Gal(b1-4)GlcNAc(b1-2)Man(a1-6)]GalNAc
# How it was run: as §1
# [30] = molecular target: Neu5Ac(a2-3)Gal(b1-4)GlcNAc(b1-3)Gal(b1-4)GlcNAc(b1-3)[Neu5Ac(a2-3)Gal(b1-4)GlcNAc(b1-3)Gal(b1-4)GlcNAc(b1-6)]GalNAc
# How it was run: as §1
# [31] = molecular target: Neu5Ac(a2-3)GalNAc(b1-4)GlcNAc
# How it was run: as §1
# [32] = molecular target: Neu5Ac(a2-3)[GalNAc(b1-4)]Gal(b1-4)Glc
# How it was run: as §1
# [33] = molecular target: Neu5Ac(a2-3)[GalNAc(b1-4)]Gal(b1-4)GlcNAc(b1-3)GalNAc
# How it was run: as §1
# [34] = molecular target: Neu5Ac(a2-6)Gal(b1-4)GlcNAc(b1-3)Gal(b1-4)GlcNAc(b1-3)GalNAc
# How it was run: as §1
# [35] = molecular target: Neu5Ac(a2-6)Gal(b1-4)GlcNAc(b1-3)Gal(b1-4)GlcNAc(b1-3)[Neu5Ac(a2-6)Gal(b1-4)GlcNAc(b1-3)Gal(b1-4)GlcNAc(b1-6)]GalNAc
# How it was run: as §1
# [36] = molecular target: Neu5Ac(a2-6)Gal(b1-4)GlcNAc(b1-6)[Gal(b1-3)GlcNAc(b1-3)]Gal(b1-4)Glc
# How it was run: as §1
# [37] = molecular target: Neu5Ac(a2-6)GlcNAc(b1-4)GlcNAc
# How it was run: as §1
# [38] = molecular target: Neu5Ac(a2-8)Neu5Ac(a2-3)Gal(b1-4)Glc
# How it was run: as §1
# [39] = molecular target: Neu5Ac(a2-8)Neu5Ac(a2-8)Neu5Ac
# How it was run: as §1
# Neu5Ac(b1-6)GalNAc = molecular target: Neu5Ac(b1-6)GalNAc
# How it was run: as §1
binder,measurement,setting,value
B1,glycan array binding signal (z-score),[1],-0.201
same,glycan array binding signal (z-score),[2],0.475
same,glycan array binding signal (z-score),[3],-0.192
same,glycan array binding signal (z-score),[4],-0.172
same,glycan array binding signal (z-score),[5],-0.048
same,glycan array binding signal (z-score),[6],-0.157
same,glycan array binding signal (z-score),[7],-0.289
same,glycan array binding signal (z-score),[8],0.231
same,glycan array binding signal (z-score),[9],-0.239
same,glycan array binding signal (z-score),[10],-0.155
same,glycan array binding signal (z-score),[11],-0.058
same,glycan array binding signal (z-score),Gal(a1-3)Gal(b1-3)GlcNAc,-0.192
same,glycan array binding signal (z-score),Gal(a1-3)GalNAc,-0.118
same,glycan array binding signal (z-score),[12],3.56
same,glycan array binding signal (z-score),[13],3.27
same,glycan array binding signal (z-score),[14],-0.245
same,glycan array binding signal (z-score),[15],-0.25
same,glycan array binding signal (z-score),Gal(b1-4)Glc6S,-0.203
same,glycan array binding signal (z-score),[16],2.81
same,glycan array binding signal (z-score),[17],-0.25
same,glycan array binding signal (z-score),[18],2.52
same,glycan array binding signal (z-score),[19],1.8
same,glycan array binding signal (z-score),Gal(b1-4)GlcNAc6P,-0.104
same,glycan array binding signal (z-score),Gal3S(b1-3)GalNAc,2.46
same,glycan array binding signal (z-score),Gal3S4S(b1-4)GlcNAc,-0.254
same,glycan array binding signal (z-score),GalNAc(a1-3)Gal,-0.234
same,glycan array binding signal (z-score),GalNAc(b1-3)GalNAc,0.071
same,glycan array binding signal (z-score),[20],5.72
same,glycan array binding signal (z-score),[21],2.54
same,glycan array binding signal (z-score),[22],-0.287
same,glycan array binding signal (z-score),[23],1.39
same,glycan array binding signal (z-score),[24],2.74
same,glycan array binding signal (z-score),[25],-0.093
same,glycan array binding signal (z-score),Kdn(a2-3)Gal(b1-3)GalNAc,0.099
same,glycan array binding signal (z-score),Kdn(a2-6)Gal(b1-4)GlcNAc,-0.239
same,glycan array binding signal (z-score),[26],0.46
same,glycan array binding signal (z-score),[27],2.82
same,glycan array binding signal (z-score),[28],2.72
same,glycan array binding signal (z-score),[29],2.8
same,glycan array binding signal (z-score),[30],0
same,glycan array binding signal (z-score),[31],-0.276
same,glycan array binding signal (z-score),[32],-0.249
same,glycan array binding signal (z-score),[33],1.31
same,glycan array binding signal (z-score),[34],-0.201
same,glycan array binding signal (z-score),[35],2.26
same,glycan array binding signal (z-score),[36],-0.255
same,glycan array binding signal (z-score),[37],-0.229
same,glycan array binding signal (z-score),[38],-0.267
same,glycan array binding signal (z-score),[39],-0.247
same,glycan array binding signal (z-score),Neu5Ac(b1-6)GalNAc,-0.191

# From the supplement of paper PMC8728848
